From PubChem BioAssay
SKOV3 invasion: Primary qHTS assay for Inhibitors of ovarian cancer metastasis using an organotypic tumor microenvironment (TME) model; SKOV3ip1-GFP adhesion/invasion on 3D omental model, fluorescence; Potency, µM (doses to about 45.8 µM), without a hit: at the highest dose activity change, negative = inhibition, actives largely listed as inhibitors; hit rate 0.1% among 46,000; AID 1963576, 2024;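 note: potency is the fitted concentration of half-maximal effect; plate controls were DMSO wells for no effect and tomatine positive control wells for full effect; nearly all actives have a fitted effect of over 65% in size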
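Adhesion/invasion was scored as fixed GFP-labeled SKOV3ip1 cell counts (488/509 nm), normalized to DMSO and tomatine controls. Cancer cells in serum-free medium, with four compound doses (0.36-46 umol/L), sat 2 hr at RT then 16 hr at 37 C on a 48 hr fibroblast/mesothelial/ECM culture.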
PMP22 txn prim: Cell-based coincidence reporter assay to measure PMP22 gene transcription in S16 Pmp22-F2sN cells - Primary screen; Potency, µM (top dose mostly 57.5 µM), for inactives: top-dose activity change, negative = inhibition, actives largely listed as inhibitors; S16 Pmp22-F2sN Schwann cells, FLuc/NLuc coincidence luminescence, 24 h; hit rate 2% among 43,000; active = clear falling dose curves in both reporters; inconclusive = both reporters move, but less clearly or upward; inactive = either reporter flat; the % is the NLuc reporter signal; note: potency is the fitted concentration of half-maximal effect; % is set by controls: 0 for no effect and ±100 for the full control effect
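Transcriptional readout in edited S16(c9) cells: two luciferases reported from the Pmp22 locus, measured in turn after 24 h compound incubation.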
mTORC1 inh: Acumen qHTS Assay for Inhibitors of the mTORC1 Signaling Pathway in MEF (Tsc2-/-, p53-/-) Cells: Sytravon. Tsc2-/- p53-/- MEF, phospho-rpS6 immunofluorescence/PI, 24 h. Potency, µM (series often up to 38.3 µM), inactives show at the highest dose activity change, negative = inhibition, actives largely listed as inhibitors. hit rate 0.78% among 44,000. AID 493208, 2011;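 note: potency is the fitted concentration of half-maximal effect; plate controls were DMSO for no effect and rapamycin for full effect; nearly all actives have a fitted effect of over 50% in size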
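Read-out: phospho-S6 Alexa-488 intensity over PI intensity per well, scored as % active cells using thresholds from rapamycin (7.5 nM) and DMSO controls. Tsc2-/-, p53-/- MEFs exposed to compound for 24 h; PI cell count recorded as viability.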
S16 viability: Cell viability qHTS assay in S16 Pmp22-F2sN cells. Potency, µM (highest dose often 57.5 µM), for the others: at the top dose activity change, negative = cytotoxicity, most hits filed as cytotoxic. S16 Pmp22-F2sN Schwann cells (luciferase reporters placed in the Pmp22 gene) viability, CellTiter-Glo, 24 h. hit rate 0.48% among 43,000; note: potency is the fitted concentration of half-maximal effect; % is set by controls: 0 for no effect and ±100 for the full control effect; nearly all actives have a fitted effect of over 65% in size
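Rat S16 Schwann reporter line, 24 h treatment with library compounds delivered at 23 nL per well. Cell viability by CellTiter-Glo luminescence.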
p53null 32C kill: qHTS Screen for Compounds that Selectively Target Cancer Cells with p53 Mutations: Cytotoxicity of p53 Null Cells at the Permissive Temperature | H1299-neo p53 null cells, ATP luminescence, 24 h, 32C | Potency, µM (top dose mostly 46.1 µM), without a hit: at the top dose activity change, negative = cytotoxicity, most hits filed as cytotoxic | hit rate 0.62% among 55,000;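 note: potency is the fitted concentration of half-maximal effect; 0% = DMSO only and -100% = full killing by 100 µM tamoxifen; nearly all actives have a fitted effect of over 55% in size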
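H1299-neo (p53 null) cells, 600/well, treated 24 h at 32C with compound up to 46 uM; ATPlite luminescence viability, normalized to DMSO and 100 uM tamoxifen; AC50 by Hill fit.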
p53null 39C tox: qHTS Screen for Compounds that Selectively Target Cancer Cells with p53 Mutations: Cytotoxicity of p53 Null Cells at the Nonpermissive Temperature | H1299 p53-null (neo) cells, 39C, ATPlite viability, 24 h | Potency, µM (titrated, usually from 46.1 µM), without a hit: at the top dose activity, negative = cell killing, actives largely listed as cytotoxic | hit rate 0.97% among 55,000 | AID 904, 2007;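 note: potency is the fitted concentration of half-maximal effect; 0% = DMSO only and -100% = full killing by 100 µM tamoxifen; nearly all actives have a fitted effect of over 50% in size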
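Cells seeded at 600/well, 37C overnight. Compound added (up to 46 uM), plates shifted to 39C for 24 hr. ATPlite added, luminescence read after 20 min at room temperature.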
NLuc sat counter: Biochemical NLuc saturation counterscreen for small molecule modulators of PMP22 gene expression - Nano-Glo assay; shares compounds with PMP22 txn prim; Secreted NLuc enzyme (filtered S16 cell medium), Nano-Glo luminescence; Potency, µM (titrated, usually from 57.5 µM), inactives show at the top dose activity change, negative = inhibition, most hits filed as inhibitors; hit rate 4% among 690; AID 1508638, 2021; note: potency is the fitted concentration of half-maximal effect; % is set by controls: 0 for no effect and ±100 for the full control effect
NLuc Km counter: Biochemical coelenterazine-based NLuc counterscreen for small molecule modulators of PMP22 gene expression - Km assay | Potency, µM (titrated, usually from 57.5 µM), inactives show top-dose activity change, negative = inhibition, most hits filed as inhibitors | shares compounds with PMP22 txn prim | hit rate 5% among 690 | secreted NLuc enzyme, coelenterazine luminescence, Km conditions; note: potency is the fitted concentration of half-maximal effect; % is set by controls: 0 for no effect and ±100 for the full control effect
FLuc ctr PMP22: Biochemical FLuc counterscreen for small molecule modulators of PMP22 gene expression. 690 tested, under 10 active. AID 1508640, 2021. purified P. pyralis FLuc, luminescence, 10 min. shares compounds with PMP22 txn prim. Potency, µM (top dose mostly 57.5 µM), inactives show top-dose activity, negative = inhibition, hits mostly inhibitors; note: % of control where 0% means no effect
Target sequence (P08659 whole entry, looked up): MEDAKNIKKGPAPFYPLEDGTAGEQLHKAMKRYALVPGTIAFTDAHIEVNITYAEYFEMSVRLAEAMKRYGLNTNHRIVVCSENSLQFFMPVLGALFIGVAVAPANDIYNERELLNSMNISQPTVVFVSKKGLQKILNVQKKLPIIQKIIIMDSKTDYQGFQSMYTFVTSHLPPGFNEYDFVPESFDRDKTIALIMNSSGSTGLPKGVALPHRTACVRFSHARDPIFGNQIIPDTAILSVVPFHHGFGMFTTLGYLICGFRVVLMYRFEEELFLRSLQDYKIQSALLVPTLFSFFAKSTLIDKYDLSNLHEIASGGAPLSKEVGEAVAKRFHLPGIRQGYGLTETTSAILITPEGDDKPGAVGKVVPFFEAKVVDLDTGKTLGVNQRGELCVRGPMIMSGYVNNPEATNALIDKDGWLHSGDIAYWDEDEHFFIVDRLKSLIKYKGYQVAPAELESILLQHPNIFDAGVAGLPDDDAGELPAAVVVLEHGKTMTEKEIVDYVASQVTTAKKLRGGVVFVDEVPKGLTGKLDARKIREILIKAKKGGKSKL
S16 viab conf: Cell viability qHTS assay in S16 Pmp22-F2sN cells - Confirmatory screen | S16 Schwann cells viability, CellTiter-Glo ATP luminescence, 24 h | hit rate 7% among 690 | Potency, µM (series often up to 57.5 µM), for the others: at the top dose activity change, negative = viability loss, hits mostly cytotoxic | shares compounds with PMP22 txn prim; note: potency is the fitted concentration of half-maximal effect; % is set by controls: 0 for no effect and ±100 for the full control effect
PMP22 txn conf: Cell-based coincidence reporter assay to measure PMP22 gene transcription in S16 Pmp22-F2sN cells - Confirmatory screen. shares compounds with PMP22 txn prim. S16 Schwann cells Pmp22-F2sN, dual luciferase, 24 h. Potency, µM (doses to about 57.5 µM), for the others: at the top dose activity change, negative = inhibition, actives largely listed as inhibitors. hit rate 22% among 690; active = clear falling dose curves in both reporters; inconclusive = both reporters move, but less clearly or upward; inactive = either reporter flat; the % is the FLuc reporter signal; note: potency is the fitted concentration of half-maximal effect
PMP22 prot conf: Cell-based HiBiT reporter assay to measure PMP22 protein expression in S16 Pmp22-HiBiT cells - Confirmatory screen | shares compounds with PMP22 txn prim | S16 Schwann cells Pmp22-HiBiT, luminescence, 48 h | Potency, µM (titrated, usually from 27.9 µM), for inactives: at the top dose activity change, negative = inhibition, most hits filed as inhibitors | 95 tested, under 10 active | AID 1508647, 2021
An asterisk follows results filed as active; i = inactive; ? = inconclusive; · = no result given. This is a sample that favours compounds with a hit; in the whole collection about 3.1% have one here. Unless noted, calls come from the whole dose curve; as a rule, active = well fitted curve in the direction sought with a large enough effect; inconclusive = small, poorly fitted or top-dose-only effect, or another doubt; inactive = no such curve, though single readings can be large; an effect the other way counts as inactive or inconclusive.

SMILES	SKOV3 invasion	PMP22 txn prim	mTORC1 inh	S16 viability	p53null 32C kill	p53null 39C tox	NLuc sat counter	NLuc Km counter	FLuc ctr PMP22	S16 viab conf	PMP22 txn conf	others
NC1(Cc2ccc(Cl)cc2)CCN(c2ncnc3[nH]ccc23)CC1	8%	·	·	·	·	·	·	·	·	·	·
COCCCNC(=O)c1ccc(Cn2c(=O)c3ccccc3n(Cc3ccc(Cl)cc3)c2=O)cc1	i	11µM*	6%	?	19%	-9%	?	?	1%	-24%	-41%
CCCCCCCCCCCCCCCC(=O)OC[C@@H](NC(=O)C(Cl)Cl)[C@H](O)c1ccc([N+](=O)[O-])cc1	-3%	·	·	·	·	·	·	·	·	·	·
O=C(NCCCN1CCN(c2ccc(F)cc2)CC1)Nc1ccccc1Cl	?	13µM*	-9%	-22%	-3%	6%	?	0%	6%	?	-14%
CCOC(=O)N1CCN(Cc2nc3cc(NC(=O)CC)ccc3n2C(C)C)CC1	0%	5.3µM*	?	-17%	6%	-11%	-5%	-3%	1%	7%	?
Cc1ccc(Nc2cc(C(=O)NC3CCCC3)c3ccccc3n2)cc1C	-11%	2.8µM*	-13%	-8%	-2%	-15%	2%	1%	?	9%	-11%
